Test results: PubChem BioAssay (NCI)
About 83,000 compounds went through this panel and 20% of them were active in at least one assay; those are over-represented in the sample as a whole.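 The test compound was applied at a single concentration to cells in 96-well plates for 48 hours, and percent growth was recorded.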 Active and inactive are the calls of the source. Rule for the calls: active = growth percent below 10; inactive = the rest.

What was measured:
Assay in all cases: NCI-60 one-dose screen, 48 h (100 = growth as untreated, 0 = no growth, -100 = all killed)
Details in all cases: 10 µM unless noted
SR leukemia = system: SR leukemia
RPMI-8226 leukemia = system: RPMI-8226 leukemia
OVCAR-8 ovarian = system: OVCAR-8 ovarian
OVCAR-4 ovarian = system: OVCAR-4 ovarian
SK-OV-3 ovarian = system: SK-OV-3 ovarian
IGROV1 ovarian = system: IGROV1 ovarian
OVCAR-3 ovarian = system: OVCAR-3 ovarian
HS 578T breast = system: HS 578T breast
NCI/ADR-RES ovarian = system: NCI/ADR-RES ovarian
T-47D breast = system: T-47D breast
BT-549 breast = system: BT-549 breast
MDA-MB-435 melanoma = system: MDA-MB-435 melanoma
SW-620 colon = system: SW-620 colon
MCF7 breast = system: MCF7 breast
HCC-2998 colon = system: HCC-2998 colon
KM12 colon = system: KM12 colon
OVCAR-5 ovarian = system: OVCAR-5 ovarian
HCT-116 colon = system: HCT-116 colon

Measured: growth

CCN(CC)CCC(=O)Nc1ccc(Cn2nnc3c2C(=O)c2nnn(Cc4ccc(NC(=O)CCN(CC)CC)cc4)c2C3=O)cc1
active: SR leukemia -18.9% | RPMI-8226 leukemia -16.6% | OVCAR-8 ovarian -35.6% | OVCAR-4 ovarian -72.7% | SK-OV-3 ovarian -8.54% | IGROV1 ovarian -55.6% | OVCAR-3 ovarian -16.2% | T-47D breast -58% | BT-549 breast -94.2% | MDA-MB-435 melanoma -80.1% | SW-620 colon -9.46% | MCF7 breast -60.2% | HCC-2998 colon -47.2% | KM12 colon -6.54%
inactive: HS 578T breast 14.2% | NCI/ADR-RES ovarian 99.3%

COc1cc(C#N)cc(OC)c1OCCN(CCOc1c(OC)cc(C#N)cc1OC)S(=O)(=O)c1ccc(C)cc1
inactive: SR leukemia 106% | RPMI-8226 leukemia 90.6% | OVCAR-5 ovarian 108% | OVCAR-4 ovarian 107% | SK-OV-3 ovarian 119% | IGROV1 ovarian 77.3% | OVCAR-3 ovarian 118% | HS 578T breast 99% | NCI/ADR-RES ovarian 95.9% | T-47D breast 96.3% | BT-549 breast 107% | MDA-MB-435 melanoma 114% | SW-620 colon 99.6% | MCF7 breast 108% | HCT-116 colon 81.6% | HCC-2998 colon 94.8% | KM12 colon 108%

O=C1c2cccnc2C(=O)c2c1c(C(=O)OCCN1CCOCC1)c1ccccn21
active: SR leukemia -10.1% | OVCAR-5 ovarian -9.33% | SK-OV-3 ovarian -0.946% | IGROV1 ovarian 1.32% | OVCAR-3 ovarian -6.91% | NCI/ADR-RES ovarian 5.58% | T-47D breast 9.37% | BT-549 breast -13.3% | MDA-MB-435 melanoma -36% | SW-620 colon 6.61% | MCF7 breast -45.9% | HCT-116 colon -1.07%
inactive: RPMI-8226 leukemia 10.1% | OVCAR-4 ovarian 24.2% | HS 578T breast 30.3% | HCC-2998 colon 10.7% | KM12 colon 22.2%

CN1CCN(Cc2ccc(NC(=O)c3cncc(C#Cc4cncc5nccnc45)c3)cc2C(F)(F)F)CC1
inactive: SR leukemia 63.7% | RPMI-8226 leukemia 36.9% | OVCAR-5 ovarian 36.4% | OVCAR-4 ovarian 38.9% | SK-OV-3 ovarian 74.7% | IGROV1 ovarian 22.2% | OVCAR-3 ovarian 69.9% | HS 578T breast 39.6% | NCI/ADR-RES ovarian 72.4% | T-47D breast 46.5% | BT-549 breast 82.8% | MDA-MB-435 melanoma 21.9% | SW-620 colon 26.4% | MCF7 breast 33.8% | HCT-116 colon 20.2% | HCC-2998 colon 33.6% | KM12 colon 13.9%

Cc1ccc(-c2nc(/C=N/Nc3cc(C)nc4ccc(Br)cc34)c(C)o2)cc1
inactive: SK-OV-3 ovarian 105% | HS 578T breast 102% | BT-549 breast 86.3%
active: SR leukemia 2.27% | RPMI-8226 leukemia -38.5% | OVCAR-5 ovarian -68.7% | OVCAR-4 ovarian -94.3% | IGROV1 ovarian -77.3% | OVCAR-3 ovarian -94.8% | NCI/ADR-RES ovarian -69.9% | T-47D breast -8.4% | MDA-MB-435 melanoma -95.1% | SW-620 colon -84.7% | MCF7 breast -78.6% | HCT-116 colon -65.8% | HCC-2998 colon -63.4% | KM12 colon -39.9%

NC1=CSC2=N/C(=C\c3ccc(Cl)cc3)C(=O)N12
inactive: RPMI-8226 leukemia 39.9% | OVCAR-5 ovarian 105% | OVCAR-4 ovarian 84.1% | SK-OV-3 ovarian 89.3% | IGROV1 ovarian 79.2% | OVCAR-3 ovarian 71.6% | HS 578T breast 101% | NCI/ADR-RES ovarian 76.1% | T-47D breast 79% | BT-549 breast 75.3% | MDA-MB-435 melanoma 68% | SW-620 colon 71.3% | MCF7 breast 67.2% | HCT-116 colon 66.1% | HCC-2998 colon 90.2% | KM12 colon 89.2%
active: SR leukemia -2.29%

COc1cc(-c2cnc3nonc3n2)c(OC)c2c1OCO2
inactive: SR leukemia 50.1% | RPMI-8226 leukemia 65.7% | OVCAR-5 ovarian 124% | OVCAR-4 ovarian 75.3% | SK-OV-3 ovarian 105% | IGROV1 ovarian 82.7% | OVCAR-3 ovarian 76.9% | HS 578T breast 105% | NCI/ADR-RES ovarian 99.3% | T-47D breast 85.4% | BT-549 breast 105% | MDA-MB-435 melanoma 111% | SW-620 colon 101% | MCF7 breast 81.3% | HCT-116 colon 99.1% | HCC-2998 colon 102% | KM12 colon 103%

CCN(CC)CCCNc1cccc2c(SCc3ccccc3)ccnc12
active: SR leukemia -27.9% | RPMI-8226 leukemia -39.7% | IGROV1 ovarian -40.3% | MDA-MB-435 melanoma -27.9%
inactive: OVCAR-8 ovarian 89.9% | OVCAR-4 ovarian 104% | SK-OV-3 ovarian 97.8% | OVCAR-3 ovarian 36.8% | NCI/ADR-RES ovarian 42% | T-47D breast 103% | BT-549 breast 74.8% | SW-620 colon 55% | MCF7 breast 98.6% | HCC-2998 colon 25.4% | KM12 colon 34%

CC(C)[C@@H]1CC[C@]2(C(=O)NCCCCN=C(N)N)CC[C@]3(C)[C@H](CC[C@@H]4[C@@]5(C)CCC(=O)C(C)(C)[C@@H]5CC[C@]43C)[C@@H]12
inactive: SR leukemia 33.6% | RPMI-8226 leukemia 36.3% | OVCAR-5 ovarian 97.4% | OVCAR-4 ovarian 84.3% | SK-OV-3 ovarian 91.7% | IGROV1 ovarian 25.6% | OVCAR-3 ovarian 55.4% | HS 578T breast 73% | NCI/ADR-RES ovarian 101% | T-47D breast 37.4% | BT-549 breast 90.5% | MDA-MB-435 melanoma 56.2% | SW-620 colon 71.3% | MCF7 breast 33.5% | HCT-116 colon 72.9% | HCC-2998 colon 53.7% | KM12 colon 40.9%
